Test systems include NCI-H226 lung; NCI-H322M lung; HOP-62 NSCLC; NCI-H460 lung; HOP-92 NSCLC; NCI-H522 lung; A549/ATCC NSCLC; 786-0 renal; DU-145 prostate; K-562 leukemia; MALME-3M melanoma; MDA-MB-231 breast; RXF 393 renal; SF-268 CNS; SF-295 CNS; SF-539 CNS; UACC-257 melanoma; M14 melanoma; COLO 205 colon.
Test in all cases: NCI-60 one-dose screen, 48 h (100 = growth as untreated, 0 = no growth, -100 = all killed)
Details in all cases: 10 µM unless noted

The results in this text go back to PubChem BioAssay (NCI).

This is part of a sample that, as a whole, favours compounds with a hit. Of some 83,000 tested, about 20% had one in any assay.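 Growth was measured after 48 h exposure to one concentration of compound in 96-well plates. Values under 10 count as active.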 Values without a mark were called inactive. Active and inactive are the calls of the source.

In the case of `CC(=O)Nc1ccc2c(c1)Cc1c(F)cccc1-2`, the growth with NCI-H226 lung was 89.4%; in the experiment with NCI-H322M lung it was 112%; in the experiment with HOP-62 NSCLC, 116%; in the experiment with NCI-H460 lung, 92.2%; with HOP-92 NSCLC it was 89%; with NCI-H522 lung it was 89%. Further, the growth in the experiment with A549/ATCC NSCLC was 92%; with 786-0 renal, 115%; with DU-145 prostate, 102%; in the experiment on K-562 leukemia, 120%; in the experiment on MALME-3M melanoma, 130%; in the experiment with MDA-MB-231 breast, 101%. Moreover, the growth in the experiment with RXF 393 renal is 99%; with SF-268 CNS, 83.7%; in the experiment on SF-295 CNS it was 109%; with SF-539 CNS it was 99.4%; with UACC-257 melanoma it was 110%; with M14 melanoma it was 119%.

In the case of `COC(=O)CCCNC(=O)C(=O)c1c(O)c(O)c(C(C)C)c2cc(C)c(-c3c(C)cc4c(C(C)C)c(O)c(O)c(C(=O)C(=O)NCCCC(=O)OC)c4c3O)c(O)c12`, the growth in the experiment with NCI-H226 lung is -17.2% (active); in the experiment with NCI-H322M lung, 29.6%; in the experiment with HOP-62 NSCLC, 13%; in the experiment on NCI-H460 lung, 0.963% (active); in the experiment on HOP-92 NSCLC, -0.407% (active); in the experiment on NCI-H522 lung, -38.9% (active). The growth with A549/ATCC NSCLC was -6.82% (active); with 786-0 renal it was 4.56% (active); in the experiment with DU-145 prostate, -0.703% (active); in the experiment on K-562 leukemia, 6.26% (active); in the experiment with MALME-3M melanoma, 19.7%; with MDA-MB-231 breast, -16.3% (active). In addition, the growth in the experiment with RXF 393 renal is -6.97% (active); in the experiment with SF-268 CNS, 8.13% (active); with SF-295 CNS, -7.03% (active); with SF-539 CNS it was -1.93% (active); in the experiment with UACC-257 melanoma it was -21.5% (active); in the experiment with M14 melanoma it was -20.7% (active).

`CSc1ccc(Cl)c(C(=O)Nc2sccc2C(N)=O)c1`: the growth with NCI-H226 lung is 79.9%; in the experiment with NCI-H322M lung it was 124%; in the experiment on HOP-62 NSCLC, 107%; with NCI-H460 lung, 101%; with HOP-92 NSCLC it was 75.6%; in the experiment with NCI-H522 lung, 92.2%. Moreover, the growth is 85.6% in the experiment on A549/ATCC NSCLC; 94.2% with 786-0 renal; 102% in the experiment on DU-145 prostate; 110% with K-562 leukemia; 141% in the experiment on MALME-3M melanoma; 99% in the experiment on MDA-MB-231 breast. Besides, the growth was 60.2% in the experiment on RXF 393 renal; 93.7% with SF-268 CNS; 123% in the experiment on SF-295 CNS; 99.8% with SF-539 CNS; 104% in the experiment with UACC-257 melanoma; 123% with M14 melanoma.

`Cc1ccc(S(=O)(=O)NN/C(N)=N\S(=O)(=O)c2cc(C)c(Cl)cc2SCc2ccccc2)cc1`: the growth was 90.4% in the experiment on NCI-H226 lung; 168% in the experiment on NCI-H322M lung; 82.4% in the experiment on HOP-62 NSCLC; 110% with NCI-H460 lung; 71% in the experiment with HOP-92 NSCLC; 29.9% with NCI-H522 lung. Moreover, the growth in the experiment with A549/ATCC NSCLC is 56.7%; in the experiment on 786-0 renal it was 93.4%; in the experiment on COLO 205 colon it was 115%; in the experiment with DU-145 prostate, 115%; in the experiment on K-562 leukemia, 57.8%; in the experiment on MALME-3M melanoma it was 76.1%. Moreover, the growth in the experiment with MDA-MB-231 breast is 92.5%; in the experiment on RXF 393 renal, 8.06% (active); in the experiment on SF-268 CNS, 102%; with SF-295 CNS it was 95%; in the experiment on SF-539 CNS, 73.9%; in the experiment with UACC-257 melanoma it was 97.3%.

As for `COc1cc2c(cc1OC)-c1ccc3cc4c(cc3c1N(CCN1CCCC1)C2)OCO4`, the growth with NCI-H226 lung is -3.34% (active); with NCI-H322M lung, 5.86% (active); in the experiment with HOP-62 NSCLC, -18.1% (active); in the experiment on NCI-H460 lung, -19.4% (active); in the experiment with HOP-92 NSCLC, 22.8%; with NCI-H522 lung, -39.7% (active). Moreover, the growth in the experiment on A549/ATCC NSCLC is 5.78% (active); with 786-0 renal, -32% (active); with DU-145 prostate, 11.5%; with K-562 leukemia, -3.86% (active); with MALME-3M melanoma, 51.4%; with MDA-MB-231 breast, -38.6% (active). The growth in the experiment with RXF 393 renal is -3.76% (active); with SF-268 CNS, 20.1%; in the experiment with SF-295 CNS it was 4.42% (active); in the experiment on SF-539 CNS, 4.16% (active); in the experiment on UACC-257 melanoma it was 44.2%; with M14 melanoma it was 17.4%.

Consider `Cc1ccc(S(=O)(=O)N(CC[C@@H]2C[C@H]2c2cc3ccccc3o2)C(=O)NC2CCCCC2)cc1`, for which the growth with NCI-H226 lung was 87.3%; with NCI-H322M lung, 108%; in the experiment on HOP-62 NSCLC, 93.1%; in the experiment with NCI-H460 lung, 104%; with HOP-92 NSCLC, 110%; in the experiment with NCI-H522 lung, 86%. The growth with A549/ATCC NSCLC is 101%; with 786-0 renal, 95.4%; with DU-145 prostate it was 107%; with K-562 leukemia it was 91.1%; with MALME-3M melanoma, 96.1%; in the experiment with MDA-MB-231 breast, 90.1%. Moreover, the growth with RXF 393 renal is 106%; in the experiment with SF-268 CNS, 98.8%; in the experiment on SF-295 CNS, 110%; with SF-539 CNS, 95%; in the experiment with UACC-257 melanoma it was 108%; in the experiment with M14 melanoma it was 96.5%.

As to `Cc1[nH]c(-c2nc3ccccc3[nH]2)c(C)c1C(=O)N1CCOCC1`, the growth with NCI-H226 lung is 91.4%; with NCI-H322M lung, 94.6%; in the experiment with HOP-62 NSCLC, 105%; in the experiment with NCI-H460 lung it was 101%; in the experiment with HOP-92 NSCLC, 91.1%; in the experiment with NCI-H522 lung it was 91%. The growth was 101% with A549/ATCC NSCLC; 102% in the experiment with 786-0 renal; 107% in the experiment on DU-145 prostate; 106% with K-562 leukemia; 95.7% with MALME-3M melanoma; 83.7% in the experiment on MDA-MB-231 breast. For the same compound, the growth is 93.6% in the experiment on RXF 393 renal; 99.5% with SF-268 CNS; 96% in the experiment on SF-295 CNS; 96.2% in the experiment with SF-539 CNS; 94.1% in the experiment on UACC-257 melanoma; 95% in the experiment on M14 melanoma.

With `COc1ccc(-c2nc3sccn3c2/C=C/C(=O)c2c[nH]c3ccccc23)cc1`, the growth in the experiment with NCI-H226 lung is 66.8%; with NCI-H322M lung it was 63.6%; in the experiment on HOP-62 NSCLC, 71.7%; in the experiment with NCI-H460 lung, 70.2%; with HOP-92 NSCLC, -5.53% (active); with NCI-H522 lung, 55.6%. Moreover, the growth in the experiment on A549/ATCC NSCLC was 54.1%; with 786-0 renal, 78.8%; with COLO 205 colon, 102%; with DU-145 prostate, 57.3%; in the experiment with K-562 leukemia, 78.9%; in the experiment with MALME-3M melanoma, 69.8%. The growth is 32.7% in the experiment with MDA-MB-231 breast; 61.3% in the experiment with SF-268 CNS; 78.5% in the experiment with SF-295 CNS; 82.7% in the experiment with SF-539 CNS; 87.2% in the experiment on UACC-257 melanoma.
